Source: PubChem BioAssay AID1159580 (chemical genetic matrix, 2015)
Screen size: about 5,500 compounds; about 2,000 (36%) were called active. Another 18% or so got no clear call; they are omitted. No stated cut-off is given here; in the data, active means normalized growth mostly below about 0.91 (no sharp cut-off); inconclusive means no clear call, values can overlap the other calls; inactive means mostly above about 0.92. This is one part of the list.

Assay: chemical genetic growth profiling, strain panel (AID 1159580);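 further: tested at 20 µM; growth read once vehicle control cultures reached saturation at 30 °C; 1 = growth at the plate median or of vehicle wells; lower values mean less growth of the strain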
Details: growth OD
[1] = S. cerevisiae deletion strains, locus YAL013W, strain DEP1, active compounds read low
[2] = S. cerevisiae deletion strains, locus YBR021W, strain FUR4, active compounds read low
[3] = S. cerevisiae deletion strains, locus YBR229C, strain ROT2, active compounds read low
[4] = S. cerevisiae deletion strains, locus YCL029C, strain bik1, active compounds read low
[5] = S. cerevisiae deletion strains, locus YDL035C, strain GPR1, active compounds read low
[6] = S. cerevisiae deletion strains, locus YDL074C, strain BRE1, active compounds read low
[7] = S. cerevisiae deletion strains, locus YDL101C, strain DUN1, active compounds read low
[8] = S. cerevisiae deletion strains, locus YDL134C, strain PPH21, active compounds read low
[9] = S. cerevisiae deletion strains, locus YDL185W, strain tfp1, active compounds read low
[10] = S. cerevisiae deletion strains, locus YDL192W, strain arf1, active compounds read low
[11] = S. cerevisiae deletion strains, locus YDR101C, strain arx1, active compounds read low
[12] = S. cerevisiae deletion strains, locus YDR150W, strain NUM1, active compounds read low
[13] = S. cerevisiae deletion strains, locus YDR162C, strain NBP2, active compounds read low
[14] = S. cerevisiae deletion strains, locus YDR318W, strain mcm21, active compounds read low
[15] = S. cerevisiae deletion strains, locus YDR388W, active compounds read low
[16] = S. cerevisiae deletion strains, locus YDR502C, strain sam2, active compounds read low
[17] = S. cerevisiae deletion strains, locus YEL061C, strain CIN8, active compounds read low
[18] = S. cerevisiae deletion strains, locus YER110C, active compounds read low
[19] = S. cerevisiae deletion strains, locus YER155C, strain BEM2, active compounds read low
[20] = S. cerevisiae deletion strains, locus YER167W, strain BCK2, active compounds read low
[21] = S. cerevisiae deletion strains, locus YGL078C, strain dbp3, active compounds read low
[22] = S. cerevisiae deletion strains, locus YGL086W, strain mad1, active compounds read low
[23] = S. cerevisiae deletion strains, locus YGL248W, strain PDE1, active compounds read low
[24] = S. cerevisiae deletion strains, locus YGR078C, strain PAC10, active compounds read low
[25] = S. cerevisiae deletion strains, locus YGR135W, strain pre9, active compounds read low
[26] = S. cerevisiae deletion strains, locus YGR229C, strain SMI1, active compounds read low
[27] = S. cerevisiae deletion strains, locus YGR252W, strain gcn5, active compounds read low
[28] = S. cerevisiae deletion strains, locus YHR030C, strain SLT2, active compounds read low
[29] = S. cerevisiae deletion strains, locus YHR079C, strain IRE1 (second series), active compounds read low
[30] = S. cerevisiae deletion strains, locus YHR094C, strain hxt1, active compounds read low
[31] = S. cerevisiae deletion strains, locus YHR129C, strain ARP1, active compounds read low
[32] = S. cerevisiae deletion strains, locus YHR200W, strain rpn10, active compounds read low
[33] = S. cerevisiae deletion strains, locus YIL066C, strain RNR3, active compounds read low
[34] = S. cerevisiae deletion strains, locus YIL073C, strain SPO22, active compounds read low
[35] = S. cerevisiae deletion strains, locus YIL125W, strain kgd1, active compounds read low
[36] = S. cerevisiae deletion strains, locus YIR030C, strain dcg1, active compounds read low
[37] = S. cerevisiae deletion strains, locus YJL095W, strain BCK1, active compounds read low
[38] = S. cerevisiae deletion strains, locus YJL134W, strain LCB3, active compounds read low
[39] = S. cerevisiae deletion strains, locus YJL168C, strain set2, active compounds read low
[40] = S. cerevisiae deletion strains, locus YJL187C, strain SWE1 (second series), active compounds read low
[41] = S. cerevisiae deletion strains, locus YJR043C, strain POL32, active compounds read low
[42] = S. cerevisiae deletion strains, locus YJR075W, strain HOC1, active compounds read low
[43] = S. cerevisiae deletion strains, locus YKL009W, strain mrt4, active compounds read low
[44] = S. cerevisiae deletion strains, locus YKL068W, active compounds read low
[45] = S. cerevisiae deletion strains, locus YKL085W, strain MDH1 (second series), active compounds read low
[46] = S. cerevisiae deletion strains, locus YKL085W, strain MDH1, active compounds read low
[47] = S. cerevisiae deletion strains, locus YKL190W, strain CNB1, active compounds read low
[48] = S. cerevisiae deletion strains, locus YKR001C, strain vps1, active compounds read low
[49] = S. cerevisiae deletion strains, locus YLR039C, strain RIC1, active compounds read low
[50] = S. cerevisiae deletion strains, locus YLR058C, strain SHM2, active compounds read low
[51] = S. cerevisiae deletion strains, locus YLR102C, strain apc9, active compounds read low
[52] = S. cerevisiae deletion strains, locus YLR262C, strain YPT6, active compounds read low
[53] = S. cerevisiae deletion strains, locus YLR268W, strain sec22, active compounds read low
[54] = S. cerevisiae deletion strains, locus YLR330W, strain CHS5, active compounds read low
[55] = S. cerevisiae deletion strains, locus YLR342W, strain FKS1 (second series), active compounds read low
[56] = S. cerevisiae deletion strains, locus YLR371W, strain rom2, active compounds read low
[57] = S. cerevisiae deletion strains, locus YLR418C, strain cdc73, active compounds read low
[58] = S. cerevisiae deletion strains, locus YML016C, strain PPZ1, active compounds read low
[59] = S. cerevisiae deletion strains, locus YML032C, strain rad52, active compounds read low
[60] = S. cerevisiae deletion strains, locus YML124C, strain tub3, active compounds read low
[61] = S. cerevisiae deletion strains, locus YMR078C, strain ctf18, active compounds read low
[62] = S. cerevisiae deletion strains, locus YMR223W, strain ubp8, active compounds read low
[63] = S. cerevisiae deletion strains, locus YMR263W, strain SAP30, active compounds read low
[64] = S. cerevisiae deletion strains, locus YMR307W, strain GAS1, active compounds read low
[65] = S. cerevisiae deletion strains, locus YNL067W, strain RPL9B, active compounds read low
[66] = S. cerevisiae deletion strains, locus YNL128W, strain TEP1, active compounds read low
[67] = S. cerevisiae deletion strains, locus YNL153C, strain GIM3, active compounds read low
[68] = S. cerevisiae deletion strains, locus YNL233W, strain BNI4, active compounds read low
[69] = S. cerevisiae deletion strains, locus YNL250W, strain rad50, active compounds read low
[70] = S. cerevisiae deletion strains, locus YNL271C, strain bni1, active compounds read low
[71] = S. cerevisiae deletion strains, locus YNL298W, strain CLA4, active compounds read low
[72] = S. cerevisiae deletion strains, locus YNL307C, strain MCK1, active compounds read low
[73] = S. cerevisiae deletion strains, locus YNL322C, strain KRE1, active compounds read low
[74] = S. cerevisiae deletion strains, locus YNR052C, strain pop2, active compounds read low
[75] = S. cerevisiae deletion strains, locus YOL006C, strain TOP1, active compounds read low
[76] = S. cerevisiae deletion strains, locus YOL012C, strain htz1
[77] = S. cerevisiae deletion strains, locus YOL147C, strain pex11, active compounds read low
[78] = S. cerevisiae deletion strains, locus YOR061W, strain CKA2, active compounds read low
[79] = S. cerevisiae deletion strains, locus YOR069W, strain VPS5, active compounds read low
[80] = S. cerevisiae deletion strains, locus YOR136W, strain idh2, active compounds read low
[81] = S. cerevisiae deletion strains, locus YOR144C, strain elg1, active compounds read low
[82] = S. cerevisiae deletion strains, locus YOR184W, strain ser1, active compounds read low
[83] = S. cerevisiae deletion strains, locus YOR316C, strain cot1, active compounds read low
[84] = S. cerevisiae deletion strains, locus YPL055C, strain LGE1, active compounds read low
[85] = S. cerevisiae deletion strains, locus YPL241C, strain CIN2, active compounds read low
[86] = S. cerevisiae deletion strains, locus YPR119W, strain clb2, active compounds read low
[87] = S. cerevisiae deletion strains, locus YPR141C, strain kar3, active compounds read low
[88] = S. cerevisiae deletion strains, locus YPR163C, strain tif3, active compounds read low
[89] = S. cerevisiae deletion strains, locus YPR167C, strain met16, active compounds read low
[90] = S. cerevisiae deletion strains, strain wtn01, active compounds read low
[91] = S. cerevisiae strains, strain wild type, active compounds read low

Measured: normalized growth

CCOP(=S)(OCC)SCSCC
inactive: [1] 1 | [2] 0.979 | [3] 1 | [4] 1 | [5] 0.986 | [6] 0.963 | [7] 1 | [8] 0.998 | [9] 1.01 | [10] 1 | [11] 0.993 | [12] 0.994 | [13] 0.969 | [14] 1.01 | [15] 1 | [16] 1 | [17] 1.01 | [18] 1 | [19] 1 | [20] 1 | [21] 1 | [22] 0.998 | [23] 1 | [24] 0.99 | [25] 1.01 | [26] 0.998 | [27] 0.993 | [28] 1 | [29] 1.01 | [30] 0.997 | [31] 1.01 | [32] 1.01 | [33] 1.01 | [34] 1.06 | [35] 1 | [36] 1.01 | [37] 0.993 | [38] 1 | [39] 1.01 | [40] 1.01 | [41] 1.01 | [42] 1 | [43] 1.01 | [44] 1.01 | [45] 1 | [46] 1 | [47] 1.01 | [48] 0.998 | [49] 1.01 | [50] 1.01 | [51] 1.02 | [52] 0.953 | [53] 0.991 | [54] 0.999 | [55] 1.03 | [56] 1.02 | [57] 0.943 | [58] 1 | [59] 1 | [60] 1.01 | [61] 1 | [62] 1.01 | [63] 0.952 | [64] 1.02 | [65] 0.988 | [66] 1 | [67] 1 | [68] 1 | [69] 1.01 | [70] 1 | [71] 1.02 | [72] 1 | [73] 1.01 | [74] 1.01 | [75] 0.985 | [76] 0.793 | [77] 1 | [78] 0.994 | [79] 1 | [80] 1 | [81] 0.996 | [82] 1.01 | [83] 1 | [84] 0.974 | [85] 0.998 | [86] 0.997 | [87] 1.01 | [88] 1.01 | [89] 1.01 | [90] 1.01 | [91] 1.01

CCOP(=S)(OCC)SCSP(=S)(OCC)OCC
inactive: [1] 0.993 | [2] 1 | [3] 0.961 | [4] 0.978 | [5] 0.956 | [6] 0.89 | [7] 0.97 | [8] 0.986 | [9] 0.957 | [10] 0.979 | [11] 0.989 | [12] 0.984 | [14] 0.981 | [15] 0.994 | [16] 0.99 | [17] 0.995 | [18] 0.987 | [19] 1.01 | [20] 0.972 | [21] 0.984 | [22] 1 | [23] 0.946 | [24] 0.969 | [25] 0.981 | [26] 0.908 | [27] 0.954 | [28] 1.01 | [29] 0.989 | [30] 0.999 | [31] 0.969 | [32] 0.995 | [33] 0.94 | [34] 0.907 | [35] 0.981 | [36] 0.984 | [37] 0.964 | [38] 0.988 | [39] 0.984 | [40] 0.984 | [41] 0.984 | [42] 0.928 | [43] 0.946 | [44] 0.993 | [45] 0.984 | [46] 0.984 | [47] 1 | [48] 0.978 | [49] 0.868 | [50] 0.982 | [51] 0.983 | [52] 0.829 | [53] 0.981 | [54] 0.992 | [55] 0.996 | [56] 0.985 | [57] 0.932 | [58] 0.988 | [59] 0.989 | [60] 0.996 | [61] 0.997 | [62] 0.98 | [63] 0.981 | [64] 0.954 | [65] 0.971 | [66] 0.918 | [67] 0.987 | [68] 0.982 | [69] 0.982 | [70] 0.991 | [71] 0.979 | [72] 0.987 | [73] 0.981 | [74] 0.986 | [75] 0.788 | [76] 1.08 | [77] 1.01 | [78] 0.964 | [79] 0.995 | [80] 0.988 | [81] 0.989 | [82] 0.968 | [83] 0.969 | [84] 0.914 | [85] 0.989 | [86] 0.993 | [87] 0.949 | [88] 0.994 | [89] 0.979 | [90] 0.981 | [91] 0.982
active: [13] 0.806
